hNpr1 antagonist: Natriuretic polypeptide receptor (hNpr1) antagonism - Primary qHTS. Potency, µM (top dose mostly 46.3 µM), inactives show at the highest dose activity change, negative = inhibition, most hits filed as inhibitors. Atrial natriuretic peptide receptor 1 (Homo sapiens), P16066. actives 1.6% (n = 76,000). HEK293 hNpr1 GloSensor cGMP, ANP-stimulated luminescence; calls by dose curve; further: nearly all actives have a fitted effect of over 60% in size
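Compound pre-incubated 30 min at room temperature on GloSensor-loaded HEK293 cells stably carrying hNpr1 and the pGS-40F cGMP biosensor. Stimulation uses hNppA at 0.1 nM final; luminescence is taken at baseline and 20 min post-agonist.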
HEK cytotox: Cytotoxic Profiling in HEK 293 Cell Line of Diverse Libraries Using Quantitative High-Throughput Screening; Potency, µM (series often up to 115 µM), without a hit: at the top dose activity change, negative = cytotoxicity, most hits filed as inhibitors; actives 6.6% (n = 94,000); HEK 293 viability, ATP luminescence (CellTiter-Glo), 48-72 h; further: nearly all actives have a fitted effect of over 60% in size
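Viability of HEK 293 cells, plated at 250 cells/well, was judged by cellular ATP after compound treatment for 48 or 72 hr. Luminescence was imaged 10 min after CellTiter-Glo addition at room temperature.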
3T3 cytotox: Cytotoxic Profiling in NIH 3T3 Cell Line of Diverse Libraries Using Quantitative High-Throughput Screening; NIH 3T3 viability, CellTiter-Glo ATP luminescence, 48-72 h; Potency, µM (top dose mostly 96.7 µM), for inactives: top-dose activity change, negative = cytotoxicity, actives largely listed as inhibitors; actives 4.3% (n = 94,000); AID 1345082, 2018; further: nearly all actives have a fitted effect of over 55% in size
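Cytotoxicity is measured as loss of cellular ATP: NIH 3T3 cells (400/well) are exposed to compound for 48 or 72 hr at 37 °C, then CellTiter-Glo luminescence is imaged after 10 min at room temperature.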
FLuc inh: Firefly luciferase inhibition profiling of diverse chemical library using quantitative high-throughput screening; purified P. pyralis luciferase, luminescence, biochemical; AID 1347043, 2019; Potency, µM (doses to about 115 µM), usual class: inhibitors; Luciferin 4-monooxygenase (Photinus pyralis), P08659; actives 2.5% (n = 76,000); further: nearly all actives have a fitted effect of over 65% in size
Target sequence (P08659 whole entry, looked up): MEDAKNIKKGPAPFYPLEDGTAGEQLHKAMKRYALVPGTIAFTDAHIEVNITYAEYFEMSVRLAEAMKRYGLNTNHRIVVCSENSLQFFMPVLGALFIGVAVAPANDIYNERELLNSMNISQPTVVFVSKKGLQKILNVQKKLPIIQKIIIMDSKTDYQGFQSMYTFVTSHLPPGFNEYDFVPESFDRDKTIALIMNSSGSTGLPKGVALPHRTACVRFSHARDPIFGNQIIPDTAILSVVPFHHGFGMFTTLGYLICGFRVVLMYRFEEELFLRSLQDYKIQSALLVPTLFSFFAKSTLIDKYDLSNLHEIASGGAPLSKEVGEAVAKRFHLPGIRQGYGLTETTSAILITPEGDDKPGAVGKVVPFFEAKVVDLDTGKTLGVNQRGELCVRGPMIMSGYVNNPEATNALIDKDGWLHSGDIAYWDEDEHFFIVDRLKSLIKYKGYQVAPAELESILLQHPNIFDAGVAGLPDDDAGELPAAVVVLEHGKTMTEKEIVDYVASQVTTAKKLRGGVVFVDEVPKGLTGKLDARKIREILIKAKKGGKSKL
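Cell-free enzyme assay, 10nM P. pyralis luciferase, luciferin and ATP each at 10uM. Inhibition profiled over a 6-point titration, read as luminescence.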
An asterisk follows results filed as active; i = inactive; ? = inconclusive; . = no result shown; [ ] = remark or other dose. Hits are enriched below; roughly 11% of the tested compounds scored in any of these assays. Unless noted, the call rests on the fitted dose curve; in most records, active means well fitted curve in the direction sought with a large enough effect; inconclusive means small, poorly fitted or top-dose-only effect, or another doubt; inactive means no such curve, though single readings can be large; an effect the other way counts as inactive or inconclusive. On the % scale 0 is the no-effect control and ±100 the full control effect; potency means the concentration at half of the fitted maximal effect.

SMILES | hNpr1 antagonist | HEK cytotox | 3T3 cytotox | FLuc inh
Cc1ccc(C(=O)N2CCc3nc(C(C)C)nc(-c4ccc(O)cc4)c3CC2)cc1 | -17% | -7% | -12% | i
COC1CCN(c2cc(-c3ccsc3)nc3c(C)noc23)CC1 | -2%[70.6 µM] | 79µM* | ? | i
CCN1C(=O)CCN(Cc2ccc(F)c(F)c2)CC12CCOCC2 | . | -26% | -20% | .
Cc1ccc(-c2cnc([C@@H]3COCCN3C(C)C)[nH]2)cc1 | 3%[70.6 µM] | 112µM* | ? | i
Cc1cccc(S(=O)(=O)N2CCN(C3CCN(Cc4ccccn4)C3=O)CC2)c1 (centres undefined) | -4% | -25% | -30% | i
O=C(c1nc2sccn2c1-c1ccccc1)N1CCOCC1 | . | -6%[172 µM] | 4%[138 µM] | .
O=C(Nc1cccc(Cl)c1)c1ccc2nc(-c3cccnc3)oc2c1 | . | -30% | -22% | .
CC1(CCCCc2ccccc2)COc2ccc(C(=O)NC3CCC(O)CC3)cc2N1 (centres undefined) | -5%[70.6 µM] | 71µM* | 79µM* | i
Cc1nn(-c2ccccc2)c2c1C(C)N(C1CN(C(=O)c3ccc(C(F)(F)F)cc3)C1)C2=O (centres undefined) | . | 40µM* | ? | .
COc1ccc(N2Cc3c(ncnc3N3CCC(Cc4ccccc4)CC3)N(C)CC2=O)cc1 | -6% | ? | ? | i
Cc1cccc(NC(=O)N2CCC(CCNC(=O)C3(c4ccccc4)CC3)CC2)c1 | . | ? | -30% | .
COc1ccc(CCNC(=O)c2cn3cc(-c4ccc(C(F)(F)F)cc4)sc3n2)cc1 | . | 0% | -19% | .
O=C(c1ccccc1)N1C[C@@H]2C[C@H](C1)c1ccc(NS(=O)(=O)c3cccc(F)c3)c(=O)n1C2 | 1% | -2% | -5% | i
Cc1ccccc1Nc1n[nH]c(C(O)c2ccc3c(c2)CCO3)n1 (centres undefined) | -5%[70.6 µM] | ? | ? | i
COc1ccc(-c2ccc(C(=O)NCc3ccccc3F)cc2)nn1 | . | 112µM* | ? | .
COc1ccc(C(=O)N[C@@H]2CCC[C@@H]2C(=O)NC(C)C)cc1 | 2% | -4% | 2% | i
Cc1nn(C(=O)CCC(=O)N2CCC(CCOc3ccccc3F)C2)c2ccccc12 (centres undefined) | -3% | -12% | -8% | i
COc1ccc(NC(=O)N2CCc3c(C(=O)Nc4ccccc4)cccc32)cc1 | 4.5µM* | ? | ? | ?
CC1CCN(CC(=O)N2CCC(c3nc4ccccc4o3)CC2)C1=O (centres undefined) | -3% | -5% | 2% | i
O=C([C@@H]1C[C@@H](O)[C@H](O)[C@@H]2NC(=S)N(c3ccc(Cl)cc3)[C@@H]21)N1CCCCC1 | 4%[70.6 µM] | -19%[172 µM] | -14%[138 µM] | 50µM*
O=C(NCCc1cnc[nH]1)C1CC(=O)N(c2n[nH]c3ccccc23)C1 (centres undefined) | 1% | 3% | i | i
CNC(=O)c1cc(C2CC2)nc2c1c(C1CCCN(C(=O)Cc3ccccc3)C1)nn2C (centres undefined) | . | -6% | -11% | .
COc1cc(OC)cc(C(=O)Nc2ccc3c(c2)CN(Cc2ccc(F)cc2)C(=O)C(C)O3)c1 (centres undefined) | -20% | ? | ? | i
Cc1noc(C)c1-c1cc2cc(C(C)C)oc2c(NCc2cccnc2)n1 | 2%[70.6 µM] | ? | ? | i
CN(Cc1ccc(F)cc1)C(=O)c1cn(Cc2ccccc2C(F)(F)F)nn1 | 4% | 7.9µM* | ? | i
SMILES | hNpr1 antagonist | HEK cytotox | 3T3 cytotox | FLuc inh
COCC1CN(C)CC12CCN(Cc1ccc(OC)c(Cn3ccnc3)c1)CC2 (centres undefined) | -5% | ? | ? | i
Cc1ccc(C2Cn3cnc(C(=O)N4CCC(C(=O)NCc5cc(F)ccc5F)CC4)c3CO2)cc1 (centres undefined) | 2% | -4% | -4% | 40µM*
Cc1cc(C)n(CCC(=O)N2CCC(CCOc3ccc(F)cc3)C2)n1 (centres undefined) | ? | 79µM* | -22% | i
CN(CC(=O)N1CCC(C)(c2noc(C3CC3)n2)CC1)S(=O)(=O)c1ccc2c(c1)oc(=O)n2C | 18% | -14% | -21% | i
COc1cccc(CN2CCCC(Cc3ncc(C)n3Cc3ccccc3)C2)c1OC (centres undefined) | -23% | 50µM* | ? | i
CC(C)Oc1cccc2c1c(NC(=O)c1cccnn1)nn2Cc1ccccc1 | -2% | 50µM* | ? | ?
C=CCn1cc2c3c(cccc31)[C@H](CC(C)C)N[C@H](C(=O)NCCN(C)C)C2 | 2%[70.6 µM] | 35µM* | 35µM* | i
O=C(NCCN1CCCCC1)c1ccc(-c2ccc(N3CCSCC3)nc2)cc1 | -21% | 35µM* | 28µM* | i
CCOC(=O)C1(Cc2ccc(Cl)cc2)CCN(Cc2ccc(OC)cc2O)CC1 | ? | ? | ? | i
O=C(c1ccc2ccccc2n1)N1CCC(c2n[nH]c(=O)n2-c2ccccc2)CC1 | 0% | 4% | 45µM* | i
O=C(NCc1ccccc1F)C1CCCN(Cc2cccc(-c3cccs3)c2)C1 (centres undefined) | . | 45µM* | 40µM* | .
CC1(COc2cccnc2)COc2ccc(C(=O)NCCOc3ccccc3)cc2N1 (centres undefined) | 8.9µM* | ? | ? | ?
COc1ccc(Nc2ccc3c(n2)CN(Cc2nc4ccccc4s2)C(=O)CO3)cn1 | ? | 50µM* | ? | ?
CCCNC(=O)N1CCC(c2noc(COc3ccc(F)cc3)n2)C1 (centres undefined) | ? | ? | -24% | i
CCc1nc2c(c(-c3ccc(Cl)cc3)n1)CCN(Cc1cccc3ccccc13)CC2 | 0% | 45µM* | -23% | i
Cc1ccsc1CN1CC(N2CC(C(=O)N3CCCC3)CC2=O)C1 (centres undefined) | . | -13% | -11% | .
CCc1ccc(NC(=O)c2ccc3c(c2)N(C)C2CCCCN2C3=O)cc1 (centres undefined) | 0% | ? | ? | 14µM*
CC(=O)N1CCN(c2cc(-c3ccccc3)nc3c(C)noc23)CC1 | 1%[70.6 µM] | -18%[172 µM] | 89µM* | i
CCOc1ccc(NC(=O)Cn2c(C)ccc(NC(=O)Nc3cccc(C)c3)c2=O)cc1 | 0% | 40µM* | 28µM* | ?
O=[S+]([O-])(Nc1nncs1)c1ccc2c(c1)OCCN(Cc1cccs1)C2 | -10%[70.6 µM] | -30%[172 µM] | 25µM* | i
COC1C(=O)N(c2cccc(F)c2)C12CCN(S(=O)(=O)c1ccc(C#N)cc1)CC2 (centres undefined) | -4% | -20% | 1% | i
COCCN1CCCCCC(O)c2cc(C(=O)NCCCN3CCCc4ccccc43)ccc21 (centres undefined) | -8% | 40µM* | ? | i
CN(C)[S+](=O)([O-])c1ccc2c(c1)OCCN(Cc1ccccn1)C2 | -1%[70.6 µM] | ? | -20%[138 µM] | i
CCOC(=O)c1cccc(NC(=O)c2ccc3c(c2)N(CC)C2CCCCN2C3=O)c1 (centres undefined) | -28% | 40µM* | 40µM* | i
Cc1cccc(C)c1-c1nc(C(=O)NCCc2ccc(Cl)cc2)n2ccccc12 | -5% | 50µM* | -27% | i

Screening data from PubChem BioAssay.
